An excerpt weighted towards active compounds, which were near 1.6% of everything screened.
Yeast superoxide: reduction of superoxide in aged yeast, primary screen, HTS; S. cerevisiae aged cells, superoxide DHE fluorescence; stronger effect = lower value; superoxide response (% of plate mean), % at 10 µM; 330,000 tested, 0.18% active;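 active = superoxide response under a set limit, about three screen SD below normal, cut at about 65% in these data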;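 also: yeast aged for seven days with compound at 30 °C before DHE staining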
Efflux pump inh: inhibitors of Candida efflux pumps in yeast, primary screen, S. cerevisiae, Nile Red, multiplex; S. cerevisiae Candida pump triplex; inhibition, % at 10 µM; 330,000 tested, 0.44% active; AID 485275, 2010;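 active = plate passing quality check with inhibition over a set limit, or well fluorescence over plate mean plus 4 SD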;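 also: Nile Red retained in pooled yeast measured as flow cytometry median fluorescence; higher means more Nile Red kept so more efflux inhibition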
ATG4B inhibitor: ATG4B protease inhibitors, primary screen, biochemical, fluorescence, uHTS; Cysteine protease ATG4B (Homo sapiens), Q9Y4P1; ATG4B cleavage of LC3-PLA2, NBD-HPC fluorescence, 1 h; inhibition, % at 8.33 µM; 340,000 tested, 0.51% active; AID 504462, 2011; in the data active = inhibition above about 40%
GRK2 aptamer HTS: compounds blocking aptamer binding on GRK2 – biochemical, human GRK2, bead flow cytometry, HTS, primary screen | FAM-aptamer displacement from GRK2 | inhibition of aptamer binding, % at 10 µM | 330,000 tested, 0.59% active | AID 488847, 2010;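 active = inhibition of aptamer binding above 40%, roughly 3 SD of noise, on plates passing a quality check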;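 also: median bead fluorescence of bound FAM aptamer so fluorescent compounds give negative values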
ATG4B confirm: ATG4B protease inhibitors, retest, confirmation, biochemical, fluorescence, single concentration | inhibition, % at 8.33 µM | shares compounds with ATG4B inhibitor | 320 tested, 92% active | ATG4B protease fluorescent substrate cleavage assay; in the data active = inhibition above about 39%
PLA2 counter: PLA2 enzyme inhibition, counter-screen for ATG4B inhibitor project, biochemical, single concentration, uHTS hits | shares compounds with ATG4B inhibitor | purified PLA2, NBD-C6-HPC fluorescence, 45 min | inhibition, % at 8.33 µM | 1,600 tested, 66% active; in the data active = inhibition above about 50%
Target sequence (P04054 whole entry, looked up): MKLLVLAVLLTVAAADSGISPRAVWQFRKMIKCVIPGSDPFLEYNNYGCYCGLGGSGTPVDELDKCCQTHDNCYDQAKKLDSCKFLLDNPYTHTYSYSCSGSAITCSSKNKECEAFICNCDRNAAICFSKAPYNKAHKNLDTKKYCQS
A number is an active result; - = inactive; . = no result given.

SMILES	Yeast superoxide	Efflux pump inh	ATG4B inhibitor	GRK2 aptamer HTS	PLA2 counter	others
O=C(c1cccnc1)n1nc(NCc2ccccc2)nc1NCc1ccccc1	-	-	41.8	-	-
Fc1ccc(CNC(=S)NCc2cccc(Cl)c2)cc1	-	-	79	-	86
COc1ccc(N2CCN(C(CNC(=O)CC(C)(C)C)c3ccc4c(c3)OCO4)CC2)cc1 (configuration not stated)	-	-	-	-	.
COc1cc2c(cc1OC)C(C)N(C(C)=O)CC2 (configuration not stated)	-	-	-	-	.
CCOC(=O)CNC(=O)CCc1nnc2ccc(N3CCC(C)CC3)nn12	-	-	-	-	.
CC(C)(C)c1ccccc1N=Cc1ccc2ccccc2n1	-	-	54	-	-	ATG4B confirm=74
Cc1ccc(N2C(=O)CN(Cc3ccccc3)C2=S)cc1C	-	-	75	-	79
Cc1ccc(C)c(Oc2cc(NC(=O)CCCn3nc(C)c([N+](=O)[O-])c3C)cc([N+](=O)[O-])c2)c1	-	-	65	-	64
C=CCC[C@@H](Cc1ccc(F)cc1)C(=O)OC[C@@H](NC(=O)[C@H](CC=C)CC(=O)N(CCO)Cc1ccccc1)c1ccccc1	-	-	53	-	76
CCn1c(SCC(=O)Nc2oc(-c3ccccc3)c(-c3ccccc3)c2C#N)nnc1-c1ccco1	-	-	61	-	68
CC(NC(=O)CCc1nnc(CCCc2ccccc2)o1)c1ccccc1 (configuration not stated)	-	-	-	-	.
Cc1ccc(N2C(=O)CN(Cc3sccc3C)C2=S)cc1C	-	-	95	-	94
Cc1ccc(-c2nnn(CC(=O)N(c3ccc4c(c3)OCCO4)C(C(=O)NCC3CCCO3)c3ccc(F)cc3)n2)o1 (configuration not stated)	-	-	-	-	.
C[C@@H]1CN([C@H](C)CO)C(=O)c2cc(NC(=O)Cc3ccccc3)ccc2O[C@H]1CN(C)Cc1ccc(Oc2ccccc2)cc1	-	-	55.6	-	67.7
O=C(NNc1cc(C(F)(F)F)nc2ccccc12)Nc1cccc(Cl)c1	-	-	85.3	-	84.7
COc1ccc(Br)cc1/C=C(\C(=O)O)c1ccc(S(=O)(=O)N2CCCC2)s1	-	-	67.5	-	76.1
CCC(CO)Oc1cc(NCc2ccc(C(C)(C)C)cc2)c2ncn(C(C)C)c2c1 (configuration not stated)	-	-	-	-	.
CCCCCCCCCCCCCCCC[N+](C)(C)CCl	.	.	56.0	.	-	ATG4B confirm=57.0
CN(C)c1ccc(/C=N/NC(=O)c2cc(-c3ccc4c(c3)OCO4)n[nH]2)cc1	-	-	-	-	.
CCOC(=O)c1ccc(NC(=S)NCc2ccc(F)cc2)cc1	-	-	44.1	-	55.8
Cc1ccc(NC(=Nc2ccc(Br)cc2)N2CCOCC2)cc1C	-	-	-	-	.
Cc1cccc(/C=C/c2onc(C)c2S(=O)(=O)N2CCC(C(=O)N3CCCCCC3)CC2)c1	-	-	40	-	52
O=C(NC(=S)Nc1cc(-c2nc3ccccc3[nH]2)ccc1Cl)c1ccc2c(c1)OCO2	-	-	52	-	60
CCCc1cc(=O)[nH]c(SCc2cc(Cl)ccc2OC(F)F)n1	-	-	56.9	-	-	ATG4B confirm=51.8
Cc1cccc(NC(=O)CCSc2ccccc2)c1C	-	-	-	-	.
SMILES	Yeast superoxide	Efflux pump inh	ATG4B inhibitor	GRK2 aptamer HTS	PLA2 counter	others
O=C(CNc1cc(S(=O)(=O)N2CCOCC2)ccc1N1CCCC1)N1CCc2ccccc21	-	-	-	-	.
CC(C)(CNC(=O)c1ccc(-c2cccc(C(F)(F)F)c2)o1)N1CCOCC1	-	-	-	-	.
O=C(CC1S/C(=N/N=C/c2cccs2)NC1=O)Nc1ccc(Cl)cc1 (configuration not stated)	-	-	-	-	.
CC(C)(C)OC(=O)C[C@H]1C/C=C\C[C@H](CC(=O)NCCO)C(=O)NC[C@@H](c2ccccc2)OC1=O	-	-	-	-	.
O=C(NC1CCCC1)C(c1cccnc1)N(Cc1ccccc1)C(=O)c1csnn1 (configuration not stated)	-	-	-	-	.
CCC(C)N(C(=O)COC(=O)COc1c(C)cc(C)cc1C)C1CCS(=O)(=O)C1 (configuration not stated)	-	-	-	-	.

High-throughput results: PubChem BioAssay, several laboratories
